Reference: paper PMC5700166

molecular target: T1, GST-Ap-NF-kB RHD (Exaiptasia pallida (Aiptasia), UniProt A0A913YAJ5 2-422); experiment: protein-binding microarray (PBM); PBM: ~300 nM protein, 6 mM HEPES pH 7.8, 80 mM KCl, 0.5 mM EDTA, 0.5 mM EGTA, 6% glycerol, 35 ng/ul poly-dIdC, 1% milk, 1 h, room temperature; Ap Aiptasia and Nv Nematostella (sea anemones) / Co Capsaspora / Aq Amphimedon (sponge) / Dm Drosophila / Hu human; RHD is the Rel homology domain; high values mean tight binding; settings: dsDNA, one strand shown
T1 sequence: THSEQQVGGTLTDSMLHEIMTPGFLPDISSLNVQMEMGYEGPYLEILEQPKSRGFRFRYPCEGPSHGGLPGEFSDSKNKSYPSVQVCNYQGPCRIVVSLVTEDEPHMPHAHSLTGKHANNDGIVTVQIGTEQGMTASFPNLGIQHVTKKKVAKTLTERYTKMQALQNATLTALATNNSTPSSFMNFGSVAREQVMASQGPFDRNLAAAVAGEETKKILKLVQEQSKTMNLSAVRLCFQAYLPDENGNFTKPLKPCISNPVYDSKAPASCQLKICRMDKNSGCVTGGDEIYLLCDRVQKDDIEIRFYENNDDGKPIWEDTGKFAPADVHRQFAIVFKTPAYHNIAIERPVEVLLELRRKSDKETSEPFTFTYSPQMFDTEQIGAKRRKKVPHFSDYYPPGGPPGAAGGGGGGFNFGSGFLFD

Sequence	binding signal [z-score]
CCGATTAACATCATGGGGACGACTGATGTTAATCGGGTCTTGATTCGCTTGACGCTGCTG	3.56
CCGATTAACATCATGGAGGGAGGTGATGTTAATCGGGTCTTGATTCGCTTGACGCTGCTG	1.29
CCGATTAACATCAACTTTCCCAGTGATGTTAATCGGGTCTTGATTCGCTTGACGCTGCTG	1.05
CCGATTAACATCACCCACTTCCCTGATGTTAATCGGGTCTTGATTCGCTTGACGCTGCTG	1.06
CCGATTAACATCAGGGACAAAAATGATGTTAATCGGGTCTTGATTCGCTTGACGCTGCTG	2
CCGATTAACATCAGGGAATCAGATGATGTTAATCGGGTCTTGATTCGCTTGACGCTGCTG	1.26
CCGATTAACATCATGTTGGGAAATGATGTTAATCGGGTCTTGATTCGCTTGACGCTGCTG	1.02
CCGATTAACATCAACTCGGGAAATGATGTTAATCGGGTCTTGATTCGCTTGACGCTGCTG	1.08
CCGATTAACATCAATTCCCGTACTGATGTTAATCGGGTCTTGATTCGCTTGACGCTGCTG	1.81
CCGATTAACATCAACATGGGAAATGATGTTAATCGGGTCTTGATTCGCTTGACGCTGCTG	1.54
CCGATTAACATCATCAGGGAAAATGATGTTAATCGGGTCTTGATTCGCTTGACGCTGCTG	2.12
CCGATTAACATCAGGTCGGGAAATGATGTTAATCGGGTCTTGATTCGCTTGACGCTGCTG	1.76
CCGATTAACATCAGAGTTTCCCATGATGTTAATCGGGTCTTGATTCGCTTGACGCTGCTG	3.08
CCGATTAACATCAGGGAAAAGGATGATGTTAATCGGGTCTTGATTCGCTTGACGCTGCTG	1.79
